Molecules are shown by their SMILES. Inconclusive results are not listed. Where a call stands in place of a potency, no number is given. Activity calls are given as the source filed them. The call rests on the fitted dose curve; in most records, active means well fitted inhibition curve with a large enough effect; inconclusive means small, poorly fitted or top-dose-only effect; inactive means flat fitted curve, though single readings scatter.

This note sets out measurements from PubChem BioAssay (NCATS).

This test deals with DNA repair nuclease/redox regulator APEX1 (Homo sapiens) (UniProt P27695). The test is described as follows: qHTS Validation Assay for Inhibitors of the Human Apurinic/apyrimidinic Endonuclease 1 (APE1) (AID 1705;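 further: TAMRA fluorescence gain over two minutes as APE1 cuts a quenched THF abasic duplex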). To be noted: purified APE1 endonuclease activity, fluorescence, titration; series mostly up to 57.1 µM. From the text: Assay Provider: David M. Wilson, III, National Institute on Aging, NIH
Chain of DNA repair nuclease/redox regulator APEX1 (Homo sapiens) (P27695 whole entry, looked up): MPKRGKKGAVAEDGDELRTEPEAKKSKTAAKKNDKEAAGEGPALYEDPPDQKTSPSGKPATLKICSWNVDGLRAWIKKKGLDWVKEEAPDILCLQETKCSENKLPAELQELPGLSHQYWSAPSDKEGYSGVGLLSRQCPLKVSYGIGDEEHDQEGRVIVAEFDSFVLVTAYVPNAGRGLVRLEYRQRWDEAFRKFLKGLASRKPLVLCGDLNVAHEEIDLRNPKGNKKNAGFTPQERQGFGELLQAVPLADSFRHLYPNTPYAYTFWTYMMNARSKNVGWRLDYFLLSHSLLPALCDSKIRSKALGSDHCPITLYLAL
Screening Center PI: Austin, C.P.
Screening Center: NIH Chemical Genomics Center [NCGC]
The apurinic/apyrimidinic endonuclease APE1 is the primary mammalian enzyme responsible for the removal of abasic (or AP) sites in DNA and functions centrally in the base excision DNA repair (BER) pathway. […] Thus, targeting APE1 could improve the efficacy of current treatment paradigms by promoting selective sensitization or protection of diseased and normal cells, respectively.
Inhibition of APE1 activity was screened by utilizing double-stranded short substrate containing tetrahydrofuran (THF) abasic site labeled with rhodamine-type fluorophore (TAMRA) at the 5'-end and with non-fluorescent Black Hole Quencher-2 (BHQ-2) at the opposing 3'-end. An increase in the fluorescence intensity due to incision of the abasic site by APE1 was used to measure the enzyme activity.
1. Substrate: 50 nM final concentration of TAMRA/BHQ-2 substrate dispensed throughout the plate.
2. Enzyme: […] nM APE1 final concentration in columns 1, 2, 5-48. Column 1 is neutral (100% activity)
3. Control: Pintool transfer of control inhibitor NSC-13755 to column 2 of all assay plates. Two-fold, 16 pt dilution in duplicate to produce final concentrations in the […] uM - […] nM range.
3. Buffer columns in columns 3 and 4 were used as negative control (no enzyme).
Three uL of enzyme were dispensed to 1536-well Greiner black solid bottom plates. Compounds (23 nL) were transferred via Kalypsys pintool. The plates were incubated for 15 min at room temperature, and then 1 uL of substrate solution was added to start the reaction. The plates were immediately transferred into ViewLux High-throughput CCD imager (Perkin-Elmer) in order to measure the reaction progress in kinetic mode (three reads every 60 seconds) using 525 nm excitation and 598 nm emission fluorescence protocol. The fluorescence intensity difference between the third and the first time points was used to compute reaction progress.
On the technique in general: In qHTS, concentration-response curves come from the screen itself.
As to `COc1ccc2c(c[n+](C)c3c4cc5c(cc4ccc23)OCO5)c1OC`, the Potency entry was “inactive”. The result for `CC(Cc1ccc(O)cc1)NCC(O)c1cc(O)cc(O)c1` (stereo not given) reads “inactive”; that for `O=C(Cc1ccc(Cl)c(Cl)c1)N1CCCCC1CN1CCCC1` (stereo not given), “inactive”. The result for `O=C(O)Cc1cnc[nH]1` reads “inactive”; that for `O=C(O)[C@@H]1CCN1`, “inactive”; that for `CNCCc1c[nH]c2ccc(O)cc12`, “inactive”. The entry for `NC(N)=NOCCC(N)C(=O)O` (stereo not given) is “inactive”; for `NCc1cc(=O)[nH]o1` it is “inactive”; for `c1ccc(CCCN2CCN(CCOC(c3ccccc3)c3ccccc3)CC2)cc1` it is “inactive”.

As for `CN[C@@H](C)[C@H](O)c1ccccc1`, the Potency entry was “inactive”. The entry for `C[C@]12N[C@H](Cc3ccccc31)c1ccccc12` is “inactive”; for `c1ccc2sc(C3(N4CCCCC4)CCCCC3)cc2c1` it is “inactive”; for `C[N+](C)(C)CC(=O)O` it is “inactive”.

Regarding `NC(=NCCC[C@H](N)C(=O)O)N[N+](=O)[O-]`, the Potency entry was “inactive”. `S=C(NC1CCCCC1)N1CCC(c2cnc[nH]2)CC1`: the Potency result was “inactive”. In the case of `Cc1c(C(=O)c2cccc3ccccc23)c2cccc3c2n1[C@H](CN1CCOCC1)CO3`, the Potency entry was “inactive”.

With `CC[C@@H]1C(=O)OC[C@@H]1Cc1cncn1C`, the Potency entry was “inactive”. The result for `NC(CCP(=O)(O)O)C(=O)O` (stereo not given) reads “inactive”.

Regarding `C[C@@H](N)Cc1cnc[nH]1`, the Potency result is “inactive”. The result for `C=CCN1CC[C@]23CCCCC2[C@H]1Cc1ccc(O)cc13` (stereo not given in full) reads “inactive”. The entry for `CNCCc1ccc(O)c(O)c1` is “inactive”; for `CCCCc1ccc(C(=O)O)nc1` it is “inactive”; for `C[C@]12CCC3C(CC[C@H]4C[C@H](O)CC[C@]34C)C1CC[C@@H]2C(=O)CO` (stereo not given in full) it is “inactive”.

For the compound `CC1=NN=C(c2ccc(N)cc2)c2cc3c(cc2C1)OCO3`, the Potency entry is “inactive”. The entry for `Oc1ccc2c3c1O[C@H]1c4[nH]c5c(c4C[C@@]4(O)[C@@H](C2)N(CC2CC2)CC[C@]314)C[C@@]1(O)[C@H]2Cc3ccc(O)c4c3[C@@]1(CCN2CC1CC1)[C@H]5O4` is “inactive”. The result for `CS(=N)(=O)CC[C@H](N)C(=O)O` (stereo not given in full) reads “inactive”; that for `CN[C@@H]1C[C@@H](c2ccc(Cl)c(Cl)c2)c2ccccc21`, “inactive”; that for `C#CCOC(=O)C1=CCCN(C)C1`, “inactive”. The entry for `CC(=O)NCCc1c[nH]c2ccccc12` is “inactive”.

As to `CCCN(CCC)[C@@H]1CCc2ccc(O)cc2C1`, the Potency result is “inactive”. As for `CCCN1CCO[C@@H]2c3cc(O)ccc3OC[C@H]21`, the Potency result was “inactive”. The entry for `O=C(O)CC[N+](=O)[O-]` is “inactive”; for `Cn1cnc(CCN)c1` it is “inactive”. For `NC1CC1c1ccccc1` (stereo not given), the Potency entry is “inactive”. The result for `COc1cc(C(O)CN)ccc1O` (stereo not given) reads “inactive”.

Regarding `CC[C@@]1(O)C(=O)OCc2c1cc1n(c2=O)Cc2cc3ccccc3nc2-1`, the Potency result was “inactive”. In the case of `CC(=O)[C@H]1CCC2C3CC[C@H]4C[C@H](O)CC[C@]4(C)C3CC[C@@]21C` (stereo not given in full), the Potency result is “inactive”. `NCCc1c[nH]c2ccc(O)cc12`: the Potency entry was “inactive”. The entry for `NCCc1c[nH]c2ccccc12` is “inactive”; for `Clc1ccc(C(c2ccc(Cl)cc2)n2cc[n+](CC(OCc3ccc(Cl)cc3Cl)c3ccc(Cl)cc3Cl)c2)cc1` (stereo not given) it is “inactive”.
